Assay outcomes: PubChem, ICCB-Longwood Screening Facility, Harvard Medical School
This is one part of a sample in which hits are shown more often than they occur.
fixLJ activator: B. multivorans fixK reporter activation | B. multivorans fixK-promoter GFP reporter, 18 h; stronger effect = higher value | AID 1918990 | z-score (no concentration beside the values) | hit rate 0.3% among 29,000;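 active = replicate mean overnight rise in green fluorescent reporter signal, 3 or more SD over negative controls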
An asterisk follows results filed as active.

`Cc1ccc(-n2cccn2)cc1S(=O)(=O)N1CCCC(CNC(=O)C2CC2)C1` (stereo not drawn) gave fixLJ activator -0.87.
Screening Cc1nc2ccc(C(=O)NCCNC(=O)c3cccnc3)cc2s1 returned fixLJ activator -1.3.
Screening CCc1cnc(N2CCC(O)[C@]3(CCCN(C(=O)C4CCCC4)C3)C2)nc1 (stereo partly drawn) returned fixLJ activator -1.4.
For Cc1ccc(NC(=O)c2oc3ccccc3c2NC(=O)Cc2ccccc2)cc1 the results were fixLJ activator -0.81.
Screening CCCN1C(C(=O)c2ccccc2)=C(OC(=O)C(C)(C)C)c2ccccc2S1(=O)=O returned fixLJ activator 0.47.
CC(C)(C)c1ccc(C2Sc3ccccc3NC3=C2C(=O)c2ccccc23)cc1 (stereo not drawn) was read as fixLJ activator 3.5*.
COC(=O)CN1C(C(=O)c2ccccc2)=C(OC(=O)c2ccc(F)cc2)c2ccccc2S1(=O)=O was read as fixLJ activator 1.6.
`CN(CCCNC(=O)c1cnc2ccccn2c1=O)C1CCCC1` gave fixLJ activator -2.
`Cc1nc(CCn2ccnc2-c2cnn3cccnc23)nc2c1CCCC2` gave fixLJ activator -0.44.
O=C(CCc1cc(=O)[nH]o1)N1CCCC(Cc2nc3ccccc3[nH]2)C1 (stereo not drawn) was read as fixLJ activator -0.21.
For COc1ccc(CNC(=O)Cn2ncc3c4ccccc4n(Cc4cccc(Cl)c4)c3c2=O)cc1 the results were fixLJ activator 24*.
Screening CN1C(C(=O)c2ccccc2)=C(NC(=O)c2ccc(F)cc2)c2ccccc2S1(=O)=O returned fixLJ activator 7.5*.
Screening CCc1ccc(-c2nn(-c3ccc(OC)cc3)c3c2cnc2ccc(OC)cc23)cc1 returned fixLJ activator 1.1.
Screening CCn1nc(CO)c2c1CCN(C(=O)CCOc1ccccc1)C2 returned fixLJ activator 0.32.
For COc1ccc(CNC(=O)c2ccc(CNS(=O)(=O)c3ccc(OC)cc3)cc2)cc1 the results were fixLJ activator 0.21.
Screening COc1ccc(CN2CCC3(CCC(=O)N(CCO)C3)CC2)cc1 returned fixLJ activator -1.3.
Screening COc1ccc(-c2cc3nc(-c4ccccc4)cc(C(F)(F)F)n3n2)cc1 returned fixLJ activator 0.13.
Cc1ccc(C(=O)N2CCC3(CC2)CN(Cc2scnc2C)C(=O)CCO3)cn1 was read as fixLJ activator -0.55.
For CCC(=O)N1CCc2cc(Br)cc(S(=O)(=O)CCC(=O)Nc3cccc(C)c3C)c21 the results were fixLJ activator 3.4*.
Screening CCOc1cc(C2C(C(=O)OC)=C(C)NC3=C2C(=O)c2ccccc23)c(Br)cc1OC (stereo not drawn) returned fixLJ activator -0.22.
`NCCOc1cccc(CC(=O)N2CCCN(C(=O)C3CCCO3)CC2)c1` (stereo not drawn) gave fixLJ activator -0.5.
C=CCOc1ccccc1CN(CC)C(=O)C1CC(C)=NO1 (stereo not drawn) was read as fixLJ activator -1.7.
`COc1ccccc1NC(=O)c1sc(-c2ccc(Cl)cc2)cc1N` gave fixLJ activator 4.2*.
CCOc1cc(C2C(C(=O)OC)=C(C)NC3=C2C(=O)c2ccccc23)cc(Br)c1OCC (stereo not drawn) was read as fixLJ activator 0.6.
Screening Cc1cc(-c2cc(S(=O)(=O)NCc3cc(C(C)C)on3)c(C)s2)n[nH]1 returned fixLJ activator 0.01.
For COc1cc(C)c(C)cc1S(=O)(=O)N1CCC(O)C(C(=O)O)C1 (stereo not drawn) the results were fixLJ activator -0.2.
Screening O=C(NCc1nc2ccc(F)cc2[nH]1)C1CNCC(C(=O)N2CCOCC2)C1 (stereo not drawn) returned fixLJ activator -1.2.
For O=C(CC1CC1)N1CCCN(C(=O)c2ccc(O)cc2F)CC1 the results were fixLJ activator -2.4.
Screening COc1cc(Cl)c(C)cc1Nc1nc2ccccc2nc1NS(=O)(=O)c1ccccc1 returned fixLJ activator 3.4*.
`CC(C)C(=O)N1CCC(Nc2nc(-c3cccnc3)nc3c2cnn3C)CC1` gave fixLJ activator -0.93.
`CCCN(C)C(=O)c1coc(COc2ccc(F)cc2Cl)n1` gave fixLJ activator -0.44.
COc1cc2c(cc1OC)C1(CCN(C(=O)c3ncccc3C)CC1)OCC2 was read as fixLJ activator -0.36.
`Cc1[nH]n(-c2ccccc2)c(=O)c1C(c1cc(Cl)ccc1O)c1c(C)[nH]n(-c2ccccc2)c1=O` gave fixLJ activator -4.3.
Cc1ccc(C(=O)NC2CC(c3nnc(CO)n3C)C2)c(O)c1 (stereo not drawn) was read as fixLJ activator -0.13.
CCc1ncc(C(=O)N2CCC3(CCC(=O)N(C)C3)CC2)cn1 was read as fixLJ activator 0.78.
Screening COc1ccc2nc(NS(=O)(=O)c3ccc(C)cc3)c(Nc3cc(Cl)ccc3OC)nc2c1 returned fixLJ activator -4.1.
Screening Cc1ccc(-c2cc(C(F)(F)F)n3ncc(-c4ccccc4)c3n2)cc1 returned fixLJ activator 0.44.
Screening CCOc1cc(Br)c(C2C(C(=O)OC)=C(C)NC3=C2C(=O)c2ccccc23)cc1OCC (stereo not drawn) returned fixLJ activator -0.42.
